Test results as given in the supplement of paper PMC10849652.
The full data set covers some 7,900 targets. This sample favours those with a hit. About 0.6% of all pairs of compound and target were hits.

Columns and labels:
Experiment in all cases: log2 fold change, soluble protein after heating vs DMSO (PISA); higher = thermal stabilisation; K562 cells, 10 uM, 30 min; active = over 0.2 and 3.5 SD of the protein, either way, in both replicates (recomputed)
bafetinib = compound: Cc1ccc(NC(=O)c2ccc(CN3CC[C@H](N(C)C)C3)c(C(F)(F)F)c2)cc1Nc1nccc(-c2cncnc2)n1 [bafetinib]
Outline: (§1)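 K562 cells at 2×10^6 cells/mL were given 10 μM compound for 30 min. Aliquots then went through 3 min of heating across 48°C-58°C, were pooled, and were extracted in PBS with 0.5% NP-40 at 4°C, and the supernatant after 21,000xg for 90 min was quantified by TMTpro 16plex LC-MS/MS with channel sums equalised. Thermal stability relative to control samples, from duplicates, is given as log2 fold change.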

[1] = compound: Cc1cccc(CC(=O)N2CCc3c2ccc(-c2cn(C)c4ncnc(N)c24)c3F)n1
Outline: as §1

nilotinib = compound: Cc1cn(-c2cc(NC(=O)c3ccc(C)c(Nc4nccc(-c5cccnc5)n4)c3)cc(C(F)(F)F)c2)cn1 [nilotinib]
Outline: as §1

[2] = compound: Cc1nc(Nc2n[nH]c3c2CN(C(=O)N[C@H](CN(C)C)c2ccccc2)C3(C)C)c2sccc2n1
Outline: as §1

dasatinib = compound: Cc1nc(Nc2ncc(C(=O)Nc3c(C)cccc3Cl)s2)cc(N2CCN(CCO)CC2)n1 [dasatinib]
Outline: as §1

[3] = compound: Cc1ncc(-c2ccnc(Nc3ccc(S(C)(=O)=O)cc3)n2)n1C(C)C
Outline: as §1

[4] = compound: Cn1cc(-c2ccc3c(c2)CCN3C(=O)Cc2cccc(C(F)(F)F)c2)c2c(N)ncnc21
Outline: as §1

[5] = compound: Cn1cc(-c2ccc3nnc(C(F)(F)c4ccc5ncccc5c4)n3n2)cn1
Outline: as §1

tipifarnib = compound: Cn1cncc1[C@@](N)(c1ccc(Cl)cc1)c1ccc2c(c1)c(-c1cccc(Cl)c1)cc(=O)n2C [tipifarnib]
Outline: as §1

mubritinib = compound: FC(F)(F)c1ccc(/C=C/c2nc(COc3ccc(CCCCn4ccnn4)cc3)co2)cc1 [mubritinib]
Outline: as §1

Measured: log2 fold change

SRCAP (UniProt Q6ZRS2)
inactive: bafetinib -0.057 | [1] -0.001 | nilotinib 0.072 | [2] 0.152 | dasatinib -0.038 | [3] -0.007 | [4] -0.061 | [5] 0.037 | tipifarnib 0.083 | mubritinib 0.05

SRPRA (UniProt P08240)
inactive: bafetinib 0.143 | [1] 0.138 | nilotinib 0.066 | [2] 0.04 | dasatinib -0.105 | [3] 0.123 | [4] 0.054 | [5] -0.037 | tipifarnib -0.141
active: mubritinib 0.227

SPG21 (UniProt Q9NZD8)
inactive: bafetinib 0.158 | [1] -0.129 | nilotinib -0.173 | [2] -0.06 | dasatinib -0.087 | [3] 0.171 | [4] 0.022 | [5] 0.027 | tipifarnib -0.115 | mubritinib -0.042

SMARCAD1 isoform 2 (UniProt Q9H4L7)
UniProt Q9H4L7, sequence (Q9H4L7 whole entry, looked up): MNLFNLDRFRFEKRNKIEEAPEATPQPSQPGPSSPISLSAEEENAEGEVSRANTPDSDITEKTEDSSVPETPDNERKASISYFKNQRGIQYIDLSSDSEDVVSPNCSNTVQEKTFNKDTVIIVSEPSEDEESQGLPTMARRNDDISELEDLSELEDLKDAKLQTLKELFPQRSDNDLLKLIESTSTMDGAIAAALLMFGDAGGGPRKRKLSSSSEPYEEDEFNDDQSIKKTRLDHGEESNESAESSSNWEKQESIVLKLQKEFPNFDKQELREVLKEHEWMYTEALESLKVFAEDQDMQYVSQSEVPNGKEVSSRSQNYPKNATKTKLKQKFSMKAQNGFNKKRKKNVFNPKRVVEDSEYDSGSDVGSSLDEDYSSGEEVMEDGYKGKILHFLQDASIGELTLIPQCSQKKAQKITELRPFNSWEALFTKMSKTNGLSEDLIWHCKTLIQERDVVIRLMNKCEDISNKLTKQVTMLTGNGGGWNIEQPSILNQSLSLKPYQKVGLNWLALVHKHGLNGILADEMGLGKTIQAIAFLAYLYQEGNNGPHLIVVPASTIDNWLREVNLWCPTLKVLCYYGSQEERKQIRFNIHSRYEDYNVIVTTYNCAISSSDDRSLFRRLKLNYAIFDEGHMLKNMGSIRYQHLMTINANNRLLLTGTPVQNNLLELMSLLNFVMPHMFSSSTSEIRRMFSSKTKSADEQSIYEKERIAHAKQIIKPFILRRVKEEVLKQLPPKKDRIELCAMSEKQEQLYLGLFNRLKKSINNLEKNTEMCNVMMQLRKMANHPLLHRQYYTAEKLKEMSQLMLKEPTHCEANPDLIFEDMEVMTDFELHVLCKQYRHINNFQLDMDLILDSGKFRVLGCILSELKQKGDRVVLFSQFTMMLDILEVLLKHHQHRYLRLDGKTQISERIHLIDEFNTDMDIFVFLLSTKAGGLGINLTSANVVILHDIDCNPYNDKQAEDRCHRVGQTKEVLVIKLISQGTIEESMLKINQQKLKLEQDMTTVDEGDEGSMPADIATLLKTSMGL
inactive: bafetinib 0.067 | [1] 0.014 | nilotinib 0.049 | [2] -0.056 | dasatinib -0.131 | [3] -0.049 | [4] 0.088 | [5] 0.034 | tipifarnib -0.144 | mubritinib 0.241

ST3GAL2 (UniProt Q16842)
inactive: bafetinib 0.092 | [1] -0.008 | nilotinib 0.191 | [2] -0.042 | dasatinib 0.179 | [3] 0.081 | [4] -0.039 | [5] -0.022 | tipifarnib 0.076 | mubritinib -0.026

SMC5 (UniProt Q8IY18)
inactive: bafetinib 0.02 | [1] -0.029 | nilotinib 0 | [2] -0.095 | dasatinib 0.05 | [3] 0.082 | [4] 0.006 | [5] -0.102 | tipifarnib 0.032 | mubritinib -0.004

STXBP5 (UniProt Q5T5C0)
inactive: bafetinib -0.032 | [1] 0.017 | nilotinib 0.003 | [2] -0.025 | dasatinib -0.06 | [3] -0.003 | [4] 0.021 | [5] -0.026 | tipifarnib -0.049 | mubritinib -0.021

SRP68 (UniProt Q9UHB9)
inactive: bafetinib 0.043 | [1] 0.054 | nilotinib -0.118 | [2] -0.063 | dasatinib -0.098 | [3] 0.055 | [4] -0.026 | [5] -0.08 | tipifarnib -0.119 | mubritinib 0.012

SLC25A36 (UniProt Q96CQ1)
UniProt Q96CQ1, sequence (Q96CQ1 whole entry, looked up): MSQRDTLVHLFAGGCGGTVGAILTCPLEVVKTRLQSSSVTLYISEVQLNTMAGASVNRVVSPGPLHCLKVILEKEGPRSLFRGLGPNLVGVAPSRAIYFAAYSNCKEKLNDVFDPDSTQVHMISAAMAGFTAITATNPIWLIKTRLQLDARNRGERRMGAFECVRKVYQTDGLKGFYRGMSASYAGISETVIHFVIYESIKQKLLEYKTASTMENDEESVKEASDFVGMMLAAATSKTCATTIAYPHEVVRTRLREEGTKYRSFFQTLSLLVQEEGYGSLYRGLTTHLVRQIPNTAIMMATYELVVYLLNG
inactive: bafetinib -0.049 | [1] -0.003 | nilotinib -0.01 | [2] 0.182 | dasatinib -0.136 | [3] -0.138 | [4] 0.033 | [5] -0.004 | tipifarnib -0.075 | mubritinib -0.078

SRSF4 (UniProt Q08170)
inactive: bafetinib 0.215 | [1] -0.064 | nilotinib 0.013 | dasatinib 0.109 | [3] 0.028 | [4] -0.166 | [5] -0.14 | tipifarnib 0.127 | mubritinib -0.109
active: [2] -0.602

ST6GAL1 (UniProt P15907)
UniProt P15907, sequence (P15907 whole entry, looked up): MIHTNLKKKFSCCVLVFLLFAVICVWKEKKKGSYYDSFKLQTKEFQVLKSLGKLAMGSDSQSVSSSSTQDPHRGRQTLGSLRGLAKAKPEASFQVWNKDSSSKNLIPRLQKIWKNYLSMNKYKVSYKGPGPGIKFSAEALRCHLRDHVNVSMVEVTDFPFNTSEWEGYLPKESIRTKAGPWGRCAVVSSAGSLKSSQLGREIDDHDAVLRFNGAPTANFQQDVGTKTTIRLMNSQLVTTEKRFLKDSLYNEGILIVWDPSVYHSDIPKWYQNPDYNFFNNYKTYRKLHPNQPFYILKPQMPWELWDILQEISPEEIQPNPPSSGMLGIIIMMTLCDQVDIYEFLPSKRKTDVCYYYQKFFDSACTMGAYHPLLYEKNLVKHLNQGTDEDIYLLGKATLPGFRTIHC
inactive: bafetinib 0.001 | [1] 0.029 | nilotinib 0.168 | [2] -0.048 | dasatinib 0.131 | [3] -0.001 | [4] 0.007 | [5] -0.02 | tipifarnib 0.128 | mubritinib -0.023

SPINDOC (UniProt Q9BUA3)
UniProt Q9BUA3, sequence (Q9BUA3 whole entry, looked up): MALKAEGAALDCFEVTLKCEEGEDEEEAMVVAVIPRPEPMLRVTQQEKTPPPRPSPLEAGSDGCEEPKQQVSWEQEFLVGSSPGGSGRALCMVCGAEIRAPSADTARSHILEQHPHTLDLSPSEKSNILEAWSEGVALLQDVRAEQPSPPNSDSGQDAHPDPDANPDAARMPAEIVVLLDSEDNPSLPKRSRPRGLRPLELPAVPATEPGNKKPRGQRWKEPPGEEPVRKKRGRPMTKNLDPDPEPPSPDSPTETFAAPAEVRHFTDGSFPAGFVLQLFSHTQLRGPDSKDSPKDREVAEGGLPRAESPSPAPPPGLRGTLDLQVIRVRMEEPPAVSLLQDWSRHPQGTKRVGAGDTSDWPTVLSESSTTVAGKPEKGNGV
active: [2] -0.458
inactive: bafetinib -0.149 | [1] -0.031 | nilotinib 0.049 | dasatinib -0.105 | [3] -0.127 | [4] -0.085 | [5] -0.044 | tipifarnib 0.046 | mubritinib 0.04

TFRC (UniProt P02786)
active: bafetinib -0.277
inactive: [1] -0.038 | nilotinib -0.005 | [2] -0.043 | dasatinib 0.009 | [3] -0.018 | [4] 0.012 | [5] 0.027 | tipifarnib -0.004 | mubritinib 0.052

STAT5A (UniProt P42229)
inactive: bafetinib 0.034 | [1] 0.208 | nilotinib -0.112 | dasatinib -0.191 | [3] -0.051 | [4] 0 | [5] 0.104 | tipifarnib -0.107
active: [2] -0.338 | mubritinib 0.371

STK38 (UniProt Q15208)
UniProt Q15208, sequence (Q15208 whole entry, looked up): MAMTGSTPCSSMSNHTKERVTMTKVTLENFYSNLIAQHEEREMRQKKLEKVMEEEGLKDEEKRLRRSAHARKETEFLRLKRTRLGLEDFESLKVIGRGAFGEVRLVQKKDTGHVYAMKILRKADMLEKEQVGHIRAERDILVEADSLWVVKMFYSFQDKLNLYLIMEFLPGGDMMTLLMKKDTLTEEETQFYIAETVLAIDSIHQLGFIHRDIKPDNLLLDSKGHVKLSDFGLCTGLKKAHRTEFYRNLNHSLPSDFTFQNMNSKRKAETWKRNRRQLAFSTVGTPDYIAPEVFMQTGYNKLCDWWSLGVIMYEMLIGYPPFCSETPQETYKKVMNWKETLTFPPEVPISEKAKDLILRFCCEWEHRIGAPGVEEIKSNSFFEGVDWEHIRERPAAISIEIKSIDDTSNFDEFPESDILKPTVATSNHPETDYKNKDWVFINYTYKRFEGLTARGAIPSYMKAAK
active: [2] -0.343
inactive: bafetinib 0.054 | [1] 0 | nilotinib -0.105 | dasatinib -0.136 | [3] 0.009 | [4] 0.035 | [5] 0.008 | tipifarnib -0.079 | mubritinib -0.083

TJP2 isoform 7 (UniProt Q9UDY2)
inactive: bafetinib 0.05 | [1] 0.149 | nilotinib 0.014 | [2] -0.207 | dasatinib -0.191 | [3] -0.025 | [4] 0.009 | [5] 0.014 | tipifarnib -0.094 | mubritinib 0.002

SMAP2 (UniProt Q8WU79)
UniProt Q8WU79, sequence (Q8WU79 whole entry, looked up): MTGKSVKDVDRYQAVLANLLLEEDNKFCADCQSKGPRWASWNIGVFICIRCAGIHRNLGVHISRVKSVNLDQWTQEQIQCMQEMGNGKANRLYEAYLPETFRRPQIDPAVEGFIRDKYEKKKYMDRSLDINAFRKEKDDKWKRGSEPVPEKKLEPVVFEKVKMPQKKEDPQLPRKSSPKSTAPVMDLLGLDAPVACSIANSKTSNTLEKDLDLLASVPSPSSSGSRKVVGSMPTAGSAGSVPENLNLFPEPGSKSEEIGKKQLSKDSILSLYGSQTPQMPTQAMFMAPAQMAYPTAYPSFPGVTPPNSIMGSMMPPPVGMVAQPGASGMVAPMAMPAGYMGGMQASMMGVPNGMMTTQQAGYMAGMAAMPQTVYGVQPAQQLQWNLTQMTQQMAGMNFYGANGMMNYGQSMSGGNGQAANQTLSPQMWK
inactive: bafetinib 0.01 | [1] -0.025 | nilotinib -0.078 | [2] -0.039 | dasatinib -0.135 | [3] 0.044 | [4] -0.022 | [5] -0.004 | tipifarnib -0.014 | mubritinib 0.018

SLC27A4 (UniProt Q6P1M0)
active: mubritinib 0.598
inactive: bafetinib -0.026 | [1] 0.022 | nilotinib -0.098 | [2] -0.101 | dasatinib -0.113 | [3] 0.011 | [4] 0.003 | [5] 0.009 | tipifarnib 0.124

TARBP1 (UniProt Q13395)
inactive: bafetinib -0.022 | [1] 0.005 | nilotinib 0.019 | [2] 0.081 | dasatinib -0.058 | [3] -0.026 | [4] 0.116 | [5] -0.013 | tipifarnib 0.036 | mubritinib -0.055

SUN2 (UniProt Q9UH99)
UniProt Q9UH99, sequence (Q9UH99 whole entry, looked up): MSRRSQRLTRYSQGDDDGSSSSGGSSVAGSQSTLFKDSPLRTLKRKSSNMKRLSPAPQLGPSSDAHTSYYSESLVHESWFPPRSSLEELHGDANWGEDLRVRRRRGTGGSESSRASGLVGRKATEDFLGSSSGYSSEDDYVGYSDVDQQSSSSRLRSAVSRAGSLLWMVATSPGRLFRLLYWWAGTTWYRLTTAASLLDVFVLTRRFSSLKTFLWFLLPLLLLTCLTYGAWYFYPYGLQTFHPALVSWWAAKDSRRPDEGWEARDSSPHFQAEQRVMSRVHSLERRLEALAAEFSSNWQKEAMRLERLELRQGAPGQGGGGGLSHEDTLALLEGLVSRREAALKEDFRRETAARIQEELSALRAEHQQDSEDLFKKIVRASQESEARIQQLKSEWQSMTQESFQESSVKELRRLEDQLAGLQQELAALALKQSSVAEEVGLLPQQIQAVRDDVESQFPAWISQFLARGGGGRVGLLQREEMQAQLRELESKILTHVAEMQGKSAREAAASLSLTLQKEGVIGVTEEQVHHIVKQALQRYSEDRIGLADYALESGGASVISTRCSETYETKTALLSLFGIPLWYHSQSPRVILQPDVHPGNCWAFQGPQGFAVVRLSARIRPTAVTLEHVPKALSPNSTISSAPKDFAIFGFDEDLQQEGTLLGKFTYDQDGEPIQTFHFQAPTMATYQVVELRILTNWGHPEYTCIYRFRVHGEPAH
inactive: bafetinib -0.04 | [1] 0.016 | nilotinib -0.007 | [2] -0.036 | dasatinib 0.004 | [3] -0.071 | [4] -0.052 | [5] -0.008 | tipifarnib 0.013 | mubritinib -0.064

SUGP1 (UniProt Q8IWZ8)
inactive: bafetinib -0.033 | [1] 0.012 | nilotinib -0.019 | [2] -0.058 | dasatinib -0.139 | [3] -0.043 | [4] 0.08 | [5] -0.012 | tipifarnib -0.007 | mubritinib 0.063

SLC25A38 (UniProt Q96DW6)
UniProt Q96DW6, sequence (Q96DW6 whole entry, looked up): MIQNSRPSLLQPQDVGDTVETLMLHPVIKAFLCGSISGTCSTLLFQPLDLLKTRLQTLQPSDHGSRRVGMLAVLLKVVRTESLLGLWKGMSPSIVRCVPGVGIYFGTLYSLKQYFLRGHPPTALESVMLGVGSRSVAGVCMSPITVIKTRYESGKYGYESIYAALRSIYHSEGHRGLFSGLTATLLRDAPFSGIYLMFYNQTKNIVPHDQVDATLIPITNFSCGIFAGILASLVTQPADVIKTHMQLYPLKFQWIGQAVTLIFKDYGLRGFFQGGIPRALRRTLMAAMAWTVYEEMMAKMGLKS
inactive: bafetinib -0.08 | [1] -0.03 | nilotinib -0.03 | [2] 0.023 | dasatinib 0.143 | [3] -0.114 | [4] 0.022 | [5] 0.019 | tipifarnib 0.043 | mubritinib 0.052

SLC30A7 (UniProt Q8NEW0)
inactive: bafetinib -0.169 | [1] -0.094 | nilotinib -0.16 | [2] 0.052 | dasatinib 0.04 | [3] 0.003 | [4] 0.048 | [5] -0.026 | tipifarnib 0.023 | mubritinib 0.107

SLC4A2 (UniProt P04920)
inactive: bafetinib -0.101 | [1] -0.037 | nilotinib 0.027 | [2] -0.165 | dasatinib -0.125 | [3] 0.043 | [4] 0.023 | [5] -0.045 | tipifarnib -0.068 | mubritinib 0.029

SNW1 (UniProt Q13573)
UniProt Q13573, sequence (Q13573 whole entry, looked up): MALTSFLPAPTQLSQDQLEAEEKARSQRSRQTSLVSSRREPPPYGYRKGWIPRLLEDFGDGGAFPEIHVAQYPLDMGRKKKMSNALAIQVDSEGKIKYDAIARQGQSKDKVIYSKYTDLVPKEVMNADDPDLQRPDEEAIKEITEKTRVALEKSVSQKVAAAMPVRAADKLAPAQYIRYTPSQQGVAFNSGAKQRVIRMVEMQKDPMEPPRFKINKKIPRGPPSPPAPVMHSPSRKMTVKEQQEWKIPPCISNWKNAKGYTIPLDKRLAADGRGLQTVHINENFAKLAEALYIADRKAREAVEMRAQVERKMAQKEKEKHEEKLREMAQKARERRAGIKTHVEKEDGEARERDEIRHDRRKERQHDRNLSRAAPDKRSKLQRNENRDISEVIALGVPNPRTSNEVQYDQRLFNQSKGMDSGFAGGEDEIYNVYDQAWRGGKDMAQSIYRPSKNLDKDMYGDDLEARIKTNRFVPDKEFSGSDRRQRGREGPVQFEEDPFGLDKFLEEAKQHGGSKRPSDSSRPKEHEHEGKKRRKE
inactive: bafetinib -0.049 | [1] -0.071 | nilotinib 0.004 | [2] 0.067 | dasatinib 0.027 | [3] 0.088 | [4] -0.055 | [5] -0.043 | tipifarnib 0.026 | mubritinib -0.006

TBK1 (UniProt Q9UHD2)
active: [2] 0.911
inactive: bafetinib -0.035 | [1] -0.024 | nilotinib -0.114 | dasatinib -0.096 | [3] 0.012 | [4] 0.055 | [5] -0.002 | tipifarnib -0.103 | mubritinib -0.038

SNX15 (UniProt Q9NRS6)
UniProt Q9NRS6, sequence (Q9NRS6 whole entry, looked up): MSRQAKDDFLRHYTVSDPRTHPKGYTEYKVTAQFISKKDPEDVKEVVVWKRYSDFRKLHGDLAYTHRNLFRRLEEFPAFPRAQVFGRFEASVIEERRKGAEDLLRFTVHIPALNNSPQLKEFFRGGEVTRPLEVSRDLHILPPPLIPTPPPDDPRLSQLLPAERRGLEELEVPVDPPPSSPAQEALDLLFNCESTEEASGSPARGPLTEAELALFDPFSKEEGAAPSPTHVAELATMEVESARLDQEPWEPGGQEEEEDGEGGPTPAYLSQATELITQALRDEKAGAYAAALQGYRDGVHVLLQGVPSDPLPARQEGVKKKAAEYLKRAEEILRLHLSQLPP
inactive: bafetinib 0.036 | [1] 0.154 | nilotinib -0.064 | [2] -0.17 | dasatinib 0.206 | [3] 0.002 | [4] -0.046 | [5] 0.086 | tipifarnib 0.067 | mubritinib -0.063
